This excerpt belongs to a sample that is enriched for hits.
FECH block = inhibitors of human ferrochelatase | AID 1671448 | 20,000 compounds, 3.3% hits | P22830 | calls only at 10 µM (by protocol) | purified FECH, Ni-mesoporphyrin absorbance 550 nm;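 active = enzyme reaction rate more than 3 SD below the solvent-only control wells on the same plate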;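 note: lower slope than DMSO wells means FECH inhibition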
Target sequence (P22830 whole entry, looked up): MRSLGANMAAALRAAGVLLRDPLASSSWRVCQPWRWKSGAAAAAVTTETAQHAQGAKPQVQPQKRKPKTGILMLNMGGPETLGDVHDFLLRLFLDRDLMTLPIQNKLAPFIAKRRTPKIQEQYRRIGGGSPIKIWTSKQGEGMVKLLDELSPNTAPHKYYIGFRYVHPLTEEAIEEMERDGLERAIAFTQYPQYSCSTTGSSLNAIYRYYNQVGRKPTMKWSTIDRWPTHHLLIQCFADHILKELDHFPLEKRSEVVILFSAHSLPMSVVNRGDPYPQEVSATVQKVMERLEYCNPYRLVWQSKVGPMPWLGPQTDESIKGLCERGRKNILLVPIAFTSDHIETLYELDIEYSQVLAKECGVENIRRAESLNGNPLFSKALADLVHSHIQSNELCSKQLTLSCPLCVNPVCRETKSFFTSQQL
An asterisk follows results filed as active; i = inactive; + = active, no number.

SMILES	FECH block
COc1ccc(C)cc1NC(=O)CN1C(=O)CC(c2ccc(Br)s2)=Nc2ccccc21	i
CCc1nc(N)sc1C(=O)N1CCC(O)(c2ccccc2C)C1 (stereo not given)	i
CN(CC(=O)NCc1ccccc1F)Cc1cccc2ncccc12	i
Cc1ccc(-c2ccc(N3CCC(C(=O)NCCCN(C)Cc4ccccc4)CC3)nn2)cc1	i
Cc1ccccc1-c1ncc(CN2CCN(CC3CCCO3)CC2)s1 (stereo not given)	i
CCc1cc(Sc2ccc(NC(=O)Nc3ccc(F)c(Cl)c3)cc2)n2nc(C)nc2n1	i
COc1ccc(NCc2nc3nc(C)c(Cc4ccc(Cl)cc4)c(=O)n3[nH]2)cc1	+
COc1ccc(OC)c(CNC(=O)Cn2c(=O)c3cnc(-c4ccccc4)nc3n(C)c2=O)c1	i
Cc1ccc(-c2cc(N3CCN(S(=O)(=O)c4cc(F)ccc4F)CC3)ncn2)cc1	i
Cc1c(CN2Cc3ncccc3C2=O)oc2ccccc12	i
CCc1noc(CN(CC)C(=O)C(C)n2cnc3ccccc32)n1 (stereo not given)	+
COc1ccc(Nc2c(-c3ccc4c(c3)CCCC4)c(=O)c2=O)c(OC)c1	+
Fc1cccc(-c2nccn2CCCc2ccncc2)c1F	i
Cc1ccc(C2=CC(c3ccc(Cl)cc3)n3nc(NC(=O)CC(C)C)nc3N2)cc1 (stereo not given)	+
Cc1cc(C)n2nc(CN(C(=O)CC(C)C)c3ccccc3Cl)nc2n1	i
Cc1nc(OCC(=O)NCc2ccccc2F)c2c(C)c(C)oc2n1	i
COc1ccc(CNc2nc3nc(CNc4ccccc4OC)cc(=O)n3[nH]2)cc1	+
COc1ccc(NC(=O)CSc2cc(N3CCCCC3)ncn2)cc1OC	i
CCOc1ccccc1-n1c(-c2cn(CC)nc2C)n[nH]c1=O	i
COc1ccc(OC)c(NS(=O)(=O)c2cc(N3C(=O)CCS3(=O)=O)ccc2C)c1	i
Cc1cccc(C(=O)N(Cc2nc3nc(C)cc(C)n3n2)c2cccc(C)c2)c1	i
Cn1c(=O)c(C(=O)N2CCN(C3CCCCC3)CC2)nc2ccccc21	i
CC(C)Cn1c(CNS(=O)(=O)c2cccc(Cl)c2)nc2cccnc21	i
O=c1c2c(nc3nc(CNc4ccc(Br)cc4)[nH]n13)CCC2	+
Cc1ccsc1CCNC(=O)CCC(=O)NC1CCCC1	i
SMILES	FECH block
Cc1ccc(S(=O)(=O)NCc2nc3cccnc3n2CC(C)C)cc1C	+
COc1ccc(-n2c(CN3CCNCC3)nc3cccnc32)cc1	i
CCCC(=O)N(Cc1nc2nc(C)cc(C)n2n1)c1ccc(F)cc1	i
NS(=O)(=O)c1ccc(NC(=O)c2csnn2)cc1	i
Cc1ccc(N(Cc2nc3nc(C)cc(C)n3n2)S(=O)(=O)c2ccccc2)cc1	+
CN(Cc1cccnc1)Cc1cccc(C(=O)Nc2ccc3c(cnn3C)c2)c1	i
Cc1ccccc1NC(=O)N1CCC(n2cnc3cccnc32)CC1	i
CC(C)n1cnc2nc(CSc3ccccc3NC(=O)c3cccc(Cl)c3)cc(=O)n21	i
CN(C)C(C(=O)NCC1(O)CCCCC1)c1cccc(F)c1 (stereo not given)	+
CCC(C(=O)Nc1ccc(Nc2nc(C)cc(Nc3ccc(C)cc3)n2)cc1)c1ccccc1 (stereo not given)	i
Cc1cc(C)cc(Nc2nc(NCC3CCCO3)nc3c2cnn3-c2ccccc2)c1 (stereo not given)	i
Cc1ccn2c(=O)cc(COc3cccc(NC(=O)COc4ccccc4)c3)nc2c1	i
Cc1ccc(Nc2nc(N3CCN(c4ccccc4)CC3)nc3c2cnn3-c2ccccc2)cc1C	i
Cc1c(Cl)cccc1NC(=O)CN1CCCN(Cc2ccccc2Cl)S1(=O)=O	+
O=C(CN1C(=O)C2CCCCN2C(=O)c2ccccc21)NCc1ccc(Cl)cc1 (stereo not given)	i
Cc1nc2nc(-c3ccccc3)nn2c(Sc2ccccc2NC(=O)c2c(F)cccc2F)c1C	i
Cc1ccc(CN2CCCN(CC(=O)Nc3ccc(C)c(C)c3)S2(=O)=O)cc1	i
CCOc1ccc(S(=O)(=O)NCc2nc3cccnc3n2Cc2ccccc2OC)cc1	i
CCN(CC)Cc1cc(C(=O)N2CCOC3(CNCCOC3)C2)c(C)o1 (stereo not given)	i
COc1ccccc1CNc1nc2nc(CN3CCN(c4ccccc4)CC3)cc(=O)n2[nH]1	i
Cc1c(Cl)cccc1NCc1nc2nc3c(c(=O)n2[nH]1)CCC3	+
Cc1ccc(C(=O)Nc2ccccc2SCc2cc(=O)n3c(ncn3C(C)C)n2)cc1F	i
Cc1ccc2[nH]c(=O)c(CN(Cc3c(C)nn(C)c3C)C3CC3)cc2c1	i
O=C1CC(=O)Nc2cc(S(=O)(=O)N3CCOCC3)ccc2N1	i
CCOc1ccc(NC(=O)CN2CCN(Cc3ccccc3C)S2(=O)=O)cc1	i
SMILES	FECH block
CCc1cc(Sc2ccc(NC(=O)Nc3cc(Cl)c(OC)cc3OC)cc2)n2nc(C)nc2n1	i
Cc1ccc(CNC(=O)c2nc3ccccc3n(C)c2=O)cc1	+
CN(CCCNC(=O)C1CCCN1c1nnc(N2CCCC2=O)s1)C1CCCCC1 (stereo not given)	i
Cc1ccc(N(Cc2nc3nc(C)c(Cl)c(C)n3n2)C(=O)C2CCCCC2)cc1	i
COc1cccc2c1OCCCN(C(=O)c1cccc(Cn3cccn3)c1)C2	i
CCOc1ccccc1N(Cc1nc2nc(C)cc(=O)n2[nH]1)C(=O)c1ccc(C)cc1	i
O=C(c1ccccc1)N1CCC(NCc2cnn(Cc3ccccc3)c2)CC1	i
COc1cc(NC(=O)C2CCN(c3ccc(-c4cccs4)nn3)CC2)cc(OC)c1	i
COc1ccccc1C(=O)Nc1cccc(OCc2cc(=O)n3cc(Cl)ccc3n2)c1	+
CC(C)c1cc(C2CCN(C(=O)CCn3cnc4ccccc43)CC2)[nH]n1	i
CCCCn1cc(-c2cc(C(=O)N3CCCC3C)c3cccc(C)c3n2)cn1 (stereo not given)	i
Cc1ccc(C2=CC(c3ccc(F)cc3)n3nc(NS(C)(=O)=O)nc3N2)cc1 (stereo not given)	i
Cc1ccc(NC(=O)N2CCC(n3cnc4cccnc43)CC2)c(Cl)c1	i
Cc1ccc(C2=CC(c3ccc(C)cc3)n3nc(NC(=O)c4cccc(Cl)c4)nc3N2)cc1 (stereo not given)	+
Cc1nc(C)n(CCNc2nc(-c3ccncc3)nc3c2CCNC3)n1	i
CC(C)CCNC(=O)C1CCCN1c1nnc(N2CCCCC2=O)s1 (stereo not given)	i
COC(=O)C1CCCN1C(=O)c1cc(CC(C)C)no1 (stereo not given)	i
COc1ccc(CN2CCCN(CC(=O)Nc3ccc4c(c3)OCCO4)S2(=O)=O)cc1	i
CCc1ccccc1NC(=O)C(=O)N1CCN(C)C2(CCN(C)CC2)C1	i
CCOC(=O)Cn1c(=O)n(-c2ccc(F)cc2)c2nc(-c3ccc(F)cc3)nc(C(N)=O)c21	i
Cc1ccc(NCc2cc(=O)n3[nH]c(NCc4ccccc4Cl)nc3n2)cc1	+
O=C1CN(Cc2ccc(F)cc2)S(=O)(=O)c2ccccc2N1Cc1ccc(Cl)cc1	i
Cn1ccnc1-c1c(-c2ccccc2)ncn1[C@@H]1C[C@@H]2CC[C@H]1C2	i
CNS(=O)(=O)c1ccc(CCc2n[nH]c(Cc3ccccc3)n2)cc1	i
Cc1ccccc1-c1cc(O)c2c(c1)CN(C(=O)Cc1ccccn1)CCO2	i
CCc1c(C)nc2ncnn2c1Sc1ccc(NC(=O)Nc2ccc(C)c(C)c2)cc1	i
Cc1ccc(N2CCCS2(=O)=O)cc1NC(=O)c1ccc(Br)cc1	i
O=S(=O)(NCCn1c(C(F)(F)F)nc2cccnc21)c1ccc(F)c(Cl)c1	i

Screening data: PubChem BioAssay, Corson Lab, School of Medicine, Indiana University
